FUS yeast rescue: rescues growth of FUS-expressing yeast; S. cerevisiae FUS-expressing, growth rescue, OD600, 24 h; Potency, µM (doses to about 76.6 µM), usual class: activators; hit rate 0.24% among 390,000; AID 1347120;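 note: plate controls were DMSO vehicle for no effect and reference control for full effect; nearly all actives have a fitted effect of over 55% in size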
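Restored growth of FUS-toxic S. cerevisiae, read as 600 nm absorbance after 24 h at 30C in galactose medium (starting OD 0.005). Controls CP55940 and DMSO.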
Abeta rescue: A-beta toxicity reversal in yeast; yeast expressing A-beta42, growth rescue, OD600, 48 h; response scale: 0% DMSO, 100% iron-clioquinol control; hit rate 0.063% among 410,000; Potency, µM (doses to about 46.1 µM), actives largely listed as activators; AID 1347071; note: nearly all actives have a fitted effect of over 55% in size
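Growth rescue measured by 600 nm absorbance after 48 h yeast culture at 30 C with compound. Values normalized between DMSO and an equimolar ferric chloride plus clioquinol control.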
aSyn yeast inh: inhibitors of alpha-synuclein toxicity in yeast; Yeast expressing alpha-synuclein, growth rescue, BacTiter-Glo, 24 h; Potency, µM (highest dose often 46.1 µM), for inactives: at the top dose growth rescue (activation), actives largely listed as activators; hit rate 0.14% among 370,000; AID 652106; note: % of control where 0% means no effect; nearly all actives have a fitted effect of over 65% in size
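Galactose-induced alpha-syn yeast (OD600=0.02, raffinose-pregrown) + pinned cpd, 24 hr, 30 deg C; growth by BacTiter-Glo luminescence. Growth restoration scores as activation.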
TDP43 rescue: TDP-43 toxicity inhibition in yeast. TDP-43 expressing yeast growth rescue, BacTiter-Glo, 24 h. Potency, µM (top dose mostly 46.1 µM), inactives show top-dose growth rescue (activation), hits mostly activators. hit rate 1.8% among 410,000. AID 652104; note: % of control where 0% means no effect; nearly all actives have a fitted effect of over 50% in size
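Yeast expressing TDP-43 (pregrown in raffinose, seeded at OD600=0.02 in galactose medium) exposed to compounds 24 hr at 30 deg C. Growth read by BacTiter-Glo luminescence; rescue of toxicity appears as increased signal.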
Active calls of the source: *; i = inactive; u = inconclusive; x = no result given; [ ] = remark or other dose. Shown are actives, neighbours in structure and some others; about 2.1% of the full set was active somewhere. Calls come from the whole dose curve; as a rule, active = well fitted curve in the direction sought with a large enough effect; inconclusive = small, poorly fitted or top-dose-only effect, or another doubt; inactive = no such curve, though single readings can be large; an effect the other way counts as inactive or inconclusive. Potency is the fitted concentration of half-maximal effect.

SMILES	FUS yeast rescue	Abeta rescue	aSyn yeast inh	TDP43 rescue
COc1cccc(-c2nc(SCC(=O)NC3CCCC3)c(-c3ccc(F)cc3)[nH]2)c1	i	i	x	21.7%
CC1CC(C)CN(c2nc(N(C)c3ccccc3)nc(N)c2[N+](=O)[O-])C1 (stereo not given)	i	i	16.0%	17.8µM*
CC(C)(C)NC(=O)CSc1nc2ccc(Nc3nc(N4CCOCC4)nc(N4CCOCC4)n3)cc2s1	i	i	u	11.2µM*
Cc1cccc(C)c1OCCn1nnc2ccccc21	i	i	13.9%	17.8µM*
Cc1cc(C(=O)OCC(=O)NC2CCC(C)CC2)c(C)o1 (stereo not given)	x	i	1.1%	-4.0%
CCCn1c(NC(=O)C2CCN(C(=O)c3ccccc3C)CC2)nc2ccccc21	i	i	1.0%	u
COC(=O)c1ccc(/C=C/C(=O)O)cc1	i	i	-6.6%	35.5µM*
FC(F)(F)c1nnc2c(Sc3ccccn3)nc3ccccc3n12	i	i	-1.8%	15.8µM*
COc1cccc(NC(=O)CSC2=Nc3ccccc3C3=NC(CC(=O)NCc4ccccc4OC)C(=O)N23)c1 (stereo not given)	35.5µM*	i	x	-3.8%
COc1cc(OC)cc(-c2c(-c3cccs3)c3cc(-c4ccc(CN5CCOCC5)cc4)ccc3n2C)c1	u	i	-13.7%	22.4µM*
N#Cc1cccc(C(=O)C(=O)N2CCC(c3ccccc3)CC2)c1	i	i	2.6%	10.2%
O=C1NC(c2ccccc2)=C(c2ccc3ccccc3n2)C(c2ccccc2)N1 (stereo not given)	i	i	-1.8%	-13.5%
Cc1ccc(S(=O)(=O)NCc2ccc3c(c2)OCO3)cc1C	i	i	-20.1%	17.8µM*
O=C(COc1ccccc1Cl)Nc1cccc(S(=O)(=O)N2CCCC2)c1	i	i	12.8%	17.8µM*
Cn1c2ccccc2c(=O)c2cc(C#Cc3cccc(N)c3)ccc21	i	i	0.9%	12.6µM*
Fc1ccccc1COc1ccc(/C=N/n2cnnc2)cc1	i	i	0.0%	11.2µM*
O=C(O)c1ccc(Nc2nc(-c3ccccc3)cs2)cc1	i	i	12.9%	1.4%
Cc1c(C(=O)OC2CCCC2C)[nH]c2c1C(=O)CCC2 (stereo not given)	i	i	-13.3%	20µM*
CCOC(=O)c1ccc2c(c1)N(Cc1cc(C)ccc1C)C(=O)c1ccccc1S2(=O)=O	i	i	x	0.8%
C=C1C=C(C(F)F)n2ncc(C(=O)NCc3ccccc3)c2N1	x	x	-0.1%	x
COc1cccc(Nc2nc3cc(Cl)c(Cl)cc3nc2-n2nc(C)cc2C)c1	i	i	x	10.5%
Cc1ccc(OCC(=O)Nc2ccc(Cl)c(-c3nc4ncccc4o3)c2)cc1C	i	i	u	17.8µM*
Cc1cc(=O)[nH]c(SCC(=O)Nc2cccc(Cl)c2F)n1	i	x	x	x
O=C(c1ccccc1F)N1CCN(c2cccc(C(F)(F)F)c2)CC1	i	i	6.0%	u
O=C(c1noc2c1CCCCC2)N1CCN(c2ccc(Cl)cc2)CC1	i	i	x	11.0%
SMILES	FUS yeast rescue	Abeta rescue	aSyn yeast inh	TDP43 rescue
NCC(c1ccccc1)c1c[nH]c2ccccc12 (stereo not given)	i	i	0.3%	-8.2%[1.82 µM]
O=S(=O)(NCCc1csc(-c2ccc(F)cc2)n1)c1ccc(Cl)cc1	i	6.31µM*	x	11.2µM*
Cc1ccc(CNC(=O)CO/N=C/c2ccc3c(c2)OCO3)cc1	i	i	6.1%	20µM*
O=C(N[C@H]1C[C@@H]2O[C@H](CO)CC[C@@H]2O[C@@H]1CCc1ccc(-c2cccnc2)cc1)c1cccc(F)c1	i	x	x	x
COc1ccccc1N1CCN(C(=O)/C=C/c2ccc3c(c2)OCO3)CC1	i	i	5.5%	u
CCc1nc(SCc2ccc(Cl)cc2)n[nH]1	i	i	3.4%	12.6µM*
CN=c1scc(-c2ccco2)n1/N=C/c1ccc(O)c(O)c1	i	i	13.4%	28.2µM*
CC(=NNC(=S)N1CC2CCC(CC2)C1)c1cnccn1	x	i	-81.0%	u
CCN(CC)c1ncnc2scc(C3COc4ccccc4O3)c12 (stereo not given)	i	i	2.3%	17.8µM*
CC(C)CCNC(=O)C1CCN(c2cncnc2)CC1	i	x	x	x
Clc1ccc(-c2nc3c4cnn(-c5ccccc5Br)c4ncn3n2)c(Cl)c1	i	i	x	u
COc1ccc(CN2C(=O)CCCC2(C)c2nnnn2-c2c(C)cccc2C)cc1OC (stereo not given)	i	x	x	x
CCN(c1ccccc1)S(=O)(=O)c1cc(C(=O)OC(C)C(=O)Nc2ccc3c(c2)OCCO3)ccc1C (stereo not given)	17.8µM*	x	-1.9%	-9.6%
CC1(C(=O)Nc2ccc3c(c2)OCCO3)CCN1C(=O)C1(c2ccccc2)CC1 (stereo not given)	i	i	4.4%	12.6µM*
CCOc1ccc(NC(=O)CSc2oc(-c3ccc(F)cc3)nc2S(=O)(=O)c2ccc(C)cc2)cc1	i	i	x	11.0%
O=C(Cc1ccccc1)Nc1cc(C(=O)c2ccccc2)ccc1N1CCOCC1	i	i	x	12.6µM*
S=C(NCCCc1cnc[nH]1)NCCCN(CCc1ccc(Cl)cc1)c1ccc(Br)cn1	x	x	-34.2%	x
CC(C)(C)c1ccc(-c2cn(C[C@H](Cc3ccccc3)n3c(=O)c4ccccc4n3Cc3ccco3)nn2)cc1	i	x	x	x
O=C(O/N=C(\c1ccccc1)c1ccncc1)c1ccccc1Cl	i	i	u	3.98µM*
CC(C)C(=O)Nc1nc(-c2ccccc2)ns1	i	u	-14.8%	12.6µM*
O=S(=O)(c1ccc(Cl)cc1)N1CCCC1c1nc(-c2ccc(Cl)cc2)no1 (stereo not given)	i	i	18.8%	-4.4%
Cc1cc(C(=O)CCl)c(C)n1Cc1ccco1	i	i	-30.8%	10µM*
O=C(NN=Cc1cccc(OCc2ccccc2)c1)c1cc(-c2ccc(Cl)cc2)n[nH]1	i	x	x	x
O=C1COc2ccccc2C(c2nnnn2-c2ccc3ccccc3c2)N1C1CC1 (stereo not given)	i	x	x	x
CCOc1ccc(NC(=O)CN(c2ccc(Cl)cc2C)S(=O)(=O)c2ccccc2)cc1	22.4µM*	i	x	7.1%
Fc1cccc(Cc2c(-c3cccc(Br)c3)nc3ccc(Cl)cn23)c1	i	i	-2.0%	25.1µM*
CCCCS/C(N)=N/N=C/c1ccccc1O	i	i	-3.1%	11.2µM*
COc1cc2c(oc(=O)c3cc(C)cc(OC)c32)c2c(C3OC(C)C(O)C(C)(O)C3O)ccc(O)c12 (stereo not given)	x	i	6.31µM*	u
